Values joined by “and” are separate entries in the source; they are usually repeats but may differ in a detail not shown here. Equal values may be shown once. More than one record can exist for a structure, and the calls need not agree. Active and inactive are the calls of the source. How the source made its calls: active means hit-call score of the fitted dose curve at least 0.9, where 1 is the maximum; inactive means score below 0.9.

Drawing on PubChem BioAssay (EPA / NIEHS), this text covers outcome and AC50 for three compounds.

Read-out in assay [1]: Interleukin-1 alpha (IL1a), IL1A (gene 3552)
Put plainly: BSK_KF3CT_IL1a: BioMAP Diversity Plus: KF3CT Assay for Interleukin-1 alpha (IL1a) Biomarker Activity (AID 2283070). The settings on record: primary human keratinocytes with fibroblasts; actives raise or lower the signal. Summed up:
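Human keratinocyte plus foreskin fibroblast primary co-culture, sampled 24 h after chemical dosing. IL-1a measured by ELISA; responses fitted bidirectionally against DMSO baseline (negative control), so gain or loss of signal both count.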

Read-out in assay [2]: TIMP metallopeptidase inhibitor 2 (TIMP2), TIMP2 (gene 7077)
Put plainly: BSK_KF3CT_TIMP2: BioMAP Diversity Plus: KF3CT Assay for TIMP metallopeptidase inhibitor 2 (TIMP2) Biomarker Activity (AID 2283071). The settings on record: primary human keratinocytes with fibroblasts; actives raise or lower the signal. Summed up:
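Human primary keratinocyte/foreskin fibroblast co-culture dosed with chemical and sampled at 24 h. TIMP-2 levels quantified by ELISA; bidirectional fitting against DMSO negative control as baseline.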

Read-out in assay [3]: Transforming growth factor beta 1 (TGFb1), TGFB1 (gene 7040)
Put plainly: BSK_KF3CT_TGFb1: BioMAP Diversity Plus: KF3CT Assay for Transforming growth factor beta 1 (TGFb1) Biomarker Activity (AID 2283072). To be noted: primary human keratinocytes with fibroblasts; actives raise or lower the signal. In a few lines: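 Human keratinocyte plus foreskin fibroblast primary co-culture, dosed with chemical for 24 h. TGF-b1 quantified by ELISA. Activity fitted bidirectionally against DMSO negative control as baseline.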

Read-out in assay [4]: Matrix Metallopeptidase 9 (MMP9), MMP9 (gene 4318)
Put plainly: BSK_KF3CT_MMP9: BioMAP Diversity Plus: KF3CT Assay for Matrix Metallopeptidase 9 (MMP9) Biomarker Activity (AID 2283074).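 On AC50: MMP9 protein level quantified by ELISA in the co-culture.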 The settings on record: primary human keratinocytes with fibroblasts; actives raise or lower the signal. Summed up:
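Keratinocyte plus foreskin fibroblast human primary skin co-culture was dosed with chemical and MMP-9 was quantified by ELISA 24 h later. Bidirectional curve fitting used DMSO as negative control and activity baseline.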

Read-out in assay [5]: urokinase plasminogen activator (uPA), PLAU (gene 5328)
Put plainly: BSK_KF3CT_uPA: BioMAP Diversity Plus: KF3CT Assay for urokinase plasminogen activator (uPA) Biomarker Activity (AID 2283075). To be noted: primary human keratinocytes with fibroblasts; actives raise or lower the signal. In a few lines:
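Human keratinocyte plus foreskin fibroblast primary co-culture exposed to chemical for 24 h. uPA levels were quantified by ELISA, and activity was fitted bidirectionally against a DMSO negative-control baseline.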

Read-out in assay [6]: CD40, CD40 (gene 958)
Put plainly: BSK_LPS_CD40: BioMAP Diversity Plus: LPS Assay for CD40 Biomarker Activity (AID 2283076). To be noted: primary human HUVEC with PBMC; actives raise or lower the signal. In a few lines: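 ELISA readout of CD40 in HUVEC/PBMC co-culture (BSK_LPS system), 24 h post-dosing; bidirectional curve fit, DMSO baseline; parallel SRB total-protein staining for cytotoxicity.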

Read-out in assay [7]: E-selectin (Homo sapiens) (UniProt P16581)
Put plainly: BSK_LPS_Eselectin: BioMAP Diversity Plus: LPS Assay for Eselectin Biomarker Activity (AID 2283077). To be noted: primary human HUVEC with PBMC; actives raise or lower the signal. In a few lines: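 ELISA readout of E-selectin, 24 h post-dose, HUVEC + PBMC co-culture (LPS system). Gain or loss of signal vs DMSO baseline, bidirectional fit.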

Read-out in assay [8]: Interleukin-8 (IL8), CXCL8 (gene 3576)
Put plainly: BSK_LPS_IL8: BioMAP Diversity Plus: LPS Assay for Interleukin-8 (IL8) Biomarker Activity (AID 2283078). The settings on record: primary human HUVEC with PBMC; actives raise or lower the signal. Summed up:
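HUVEC + PBMC co-culture, LPS-activated; test chemicals dosed, IL-8 read by ELISA at 24 h. Bidirectional curve fit vs DMSO baseline (gain or loss of signal).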

Assay [9] can be described thus: BSK_LPS_SRB: Viability Assessment in the BioMAP Diversity Plus: LPS Assay (AID 2283079).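 Further: total protein by sulforhodamine B absorbance as a cytotoxicity measure; measured one day after compound addition.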 To be noted: primary human HUVEC with PBMC. In a few lines: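 HUVEC + PBMC co-culture, LPS-stimulated; compound 24 h. 10% TCA fix, 0.1% SRB stain, A560. Bidirectional fit vs DMSO.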
Read-out in assay [10]: Interleukin-1 alpha (IL1a), IL1A (gene 3552)
Put plainly: BSK_LPS_IL1a: BioMAP Diversity Plus: LPS Assay for Interleukin-1 alpha (IL1a) Biomarker Activity (AID 2283080). To be noted: primary human HUVEC with PBMC; actives raise or lower the signal. In a few lines:
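HUVEC/PBMC co-culture, LPS system; 24 h after dosing; IL-1a by ELISA; gain or loss of signal fitted bidirectionally vs DMSO baseline.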

Read-out in assay [11]: Monocyte Chemoattractant Protein-1 (MCP1), CCL2 (gene 6347)
Put plainly: BSK_LPS_MCP1: BioMAP Diversity Plus: LPS Assay for Monocyte Chemoattractant Protein-1 (MCP1) Biomarker Activity (AID 2283081).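 On AC50: secreted MCP-1 protein quantified by ELISA in culture supernatant.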 The settings on record: primary human HUVEC with PBMC; actives raise or lower the signal. In a few lines:
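ELISA read-out of MCP-1 after 24 h chemical dosing of a human umbilical vein endothelial cell/peripheral blood mononuclear cell co-culture stimulated with LPS. Gain or loss of signal fitted relative to DMSO controls.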

A short description of assay [12]: BSK_LPS_PGE2: BioMAP Diversity Plus: LPS Assay for Prostaglandin E2 (PGE2) Biomarker Activity (AID 2283082).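 On AC50: secreted prostaglandin E2 measured by ELISA in LPS-stimulated co-culture.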 To be noted: primary human HUVEC with PBMC; actives raise or lower the signal. Summed up:
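HUVEC plus PBMC co-culture stimulated with LPS; secreted PGE2 quantified by ELISA 24 h after chemical dosing. Activity fitted bidirectionally against DMSO as negative control and baseline; parallel SRB total-protein staining served as cytotoxicity check.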

Read-out in assay [13]: Macrophage colony-stimulating factor (MCSF), CSF1 (gene 1435)
Put plainly: BSK_LPS_MCSF: BioMAP Diversity Plus: LPS Assay for Macrophage colony-stimulating factor (MCSF) Biomarker Activity (AID 2283083). The settings on record: primary human HUVEC with PBMC; actives raise or lower the signal. Summed up: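 HUVEC + PBMC co-culture (human primary), 24 h post-dose; M-CSF by ELISA; gain/loss of signal fitted bidirectionally vs DMSO baseline.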

Read-out in assay [14]: Tissue Factor, F3 (gene 2152)
Put plainly: BSK_LPS_TissueFactor: BioMAP Diversity Plus: LPS Assay for Tissue Factor Biomarker Activity (AID 2283084). The settings on record: primary human HUVEC with PBMC; actives raise or lower the signal. In a few lines:
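HUVEC/PBMC co-culture, LPS-activated; CD142 ELISA read 24 h post-dose; bidirectional curve fit vs DMSO negative control.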

Read-out in assay [15]: Tumor necrosis factor (Homo sapiens) (UniProt P01375)
Put plainly: BSK_LPS_TNFa: BioMAP Diversity Plus: LPS Assay for Tumour Necrosis Factor alpha (TNFa) Biomarker Activity (AID 2283085).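 On AC50: TNFa protein level quantified by ELISA in the co-culture.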 The settings on record: primary human HUVEC with PBMC; actives raise or lower the signal. Summed up:
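Human umbilical vein endothelial cells co-cultured with PBMC were exposed to test chemical and TNFa measured by ELISA 24 h after dosing. Bidirectional curve fitting was done relative to DMSO as negative control and baseline.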

Read-out in assay [16]: Vascular cell adhesion molecule 1 (VCAM1), VCAM1 (gene 7412)
Put plainly: BSK_LPS_VCAM1: BioMAP Diversity Plus: LPS Assay for Vascular cell adhesion molecule 1 (VCAM1) Biomarker Activity (AID 2283086). The settings on record: primary human HUVEC with PBMC; actives raise or lower the signal. Summed up: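 Human umbilical vein endothelial cells co-cultured with peripheral blood mononuclear cells under LPS stimulation were exposed to test chemical for 24 h. VCAM-1 levels were then measured by ELISA, with bidirectional curve fitting relative to DMSO as negative control and baseline.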

Read-out in the next assay: CD38, CD38 (gene 952)
Put plainly: BSK_SAg_CD38: BioMAP Diversity Plus: SAg Assay for CD38 Biomarker Activity (AID 2283087). To be noted: primary human HUVEC with PBMC; actives raise or lower the signal. Summed up: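 Fluorescence ELISA of cell-surface CD38 served as the read-out, with either increase or decrease fitted against DMSO controls. Cells were a human umbilical vein endothelium plus PBMC co-culture under SEB/TSST-1 stimulation, measured 24 h after dosing.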

Read-out in assay [17]: CD40, CD40 (gene 958)
Put plainly: BSK_SAg_CD40: BioMAP Diversity Plus: SAg Assay for CD40 Biomarker Activity (AID 2283088). The settings on record: primary human HUVEC with PBMC; actives raise or lower the signal. In a few lines:
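HUVEC/PBMC co-culture, 24 h post-dose; CD40 by ELISA, fluorescence intensity; bidirectional fit vs DMSO negative control.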

Read-out in another assay: CD69, CD69 (gene 969)
Put plainly: BSK_SAg_CD69: BioMAP Diversity Plus: SAg Assay for CD69 Biomarker Activity (AID 2283089).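 On AC50: cell surface CD69 protein quantified by ELISA with fluorescence detection.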 The settings on record: primary human HUVEC with PBMC; actives raise or lower the signal. In a few lines:
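ELISA, fluorescence read-out: CD69 on human umbilical vein endothelial cell + PBMC co-culture, 24 h post-dosing. Gain or loss of signal fitted bidirectionally against DMSO baseline.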

Read-out in assay [18]: C-C motif chemokine 2 (Homo sapiens) (UniProt P13500)
Put plainly: BSK_KF3CT_MCP1: BioMAP Diversity Plus: KF3CT Assay for Monocyte Chemoattractant Protein 1 (MCP1/CCL2) Biomarker Activity (AID 2283073). The settings on record: primary human keratinocytes with fibroblasts; actives raise or lower the signal. Summed up:
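KF3CT skin co-culture (keratinocytes/foreskin fibroblasts), 24 h post-dose; MCP-1 by ELISA; gain/loss of signal fit bidirectionally vs DMSO baseline.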

Chain of Tumor necrosis factor (Homo sapiens) (P01375 whole entry, looked up): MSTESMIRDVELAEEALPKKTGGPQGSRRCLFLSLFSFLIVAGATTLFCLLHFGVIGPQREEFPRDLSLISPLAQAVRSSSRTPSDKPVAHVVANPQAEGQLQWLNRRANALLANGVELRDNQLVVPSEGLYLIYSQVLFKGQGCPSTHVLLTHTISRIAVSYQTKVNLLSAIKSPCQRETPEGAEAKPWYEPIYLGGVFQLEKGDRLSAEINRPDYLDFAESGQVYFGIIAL
Chain of E-selectin (Homo sapiens) (P16581 whole entry, looked up): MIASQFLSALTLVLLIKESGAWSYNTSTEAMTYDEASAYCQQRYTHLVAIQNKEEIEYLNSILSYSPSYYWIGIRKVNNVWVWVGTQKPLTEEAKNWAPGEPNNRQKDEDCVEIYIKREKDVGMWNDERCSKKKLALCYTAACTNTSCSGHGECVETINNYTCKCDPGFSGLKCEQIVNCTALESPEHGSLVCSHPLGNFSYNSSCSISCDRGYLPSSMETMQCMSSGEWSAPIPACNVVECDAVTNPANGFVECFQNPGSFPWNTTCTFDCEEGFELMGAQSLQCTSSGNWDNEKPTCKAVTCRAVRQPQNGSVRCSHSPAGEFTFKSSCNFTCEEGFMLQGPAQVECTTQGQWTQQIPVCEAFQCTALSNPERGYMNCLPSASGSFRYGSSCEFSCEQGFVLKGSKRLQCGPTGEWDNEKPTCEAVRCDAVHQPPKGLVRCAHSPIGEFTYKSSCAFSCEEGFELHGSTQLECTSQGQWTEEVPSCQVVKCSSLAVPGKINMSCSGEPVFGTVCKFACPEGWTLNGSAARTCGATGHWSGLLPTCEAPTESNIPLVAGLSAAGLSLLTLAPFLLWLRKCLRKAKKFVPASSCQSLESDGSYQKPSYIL

As a reminder, the AC50 is the midpoint of the concentration-response curve, whichever way the signal moves. For `CCCN(CCC)c1c([N+](=O)[O-])cc(S(N)(=O)=O)cc1[N+](=O)[O-]`, the result in assay [1], in assay [2], in assay [3], in assay [4], in assay [5] and in [7] was inactive. Besides, the outcome in assay [11], in assay [12], in assay [14] and in assay [15] was inactive. For the same compound, the half-maximal activity concentration (AC50) is 34.6 µM (active) in assay [2]; 34.4 µM (active) in assay [3]; 32.8 µM (active) in assay [4]; 33.6 µM (active) [middle of 4 runs] in the assay with CD40, CD40 (gene 958) [6]; 36.9 µM (active) and 32.6 µM (active) and 36.7 µM (active) in assay [7]; 33.1 µM (active) [middle of 4 runs] in assay [8]. Moreover, the AC50 was 31.8 µM (active) [middle of 4 runs] in assay [9]; 33.5 µM (active) [middle of 4 runs] in assay [10]; 37.8 µM (active) and 35.1 µM (active) and 33 µM (active) in [11]; 34.7 µM (active) in [12]; 32.3 µM (active) [middle of 4 runs] in assay [13]; 34.3 µM (active) and 38.1 µM (active) and 32.8 µM (active) in assay [14]. For the same compound, the half-maximal activity concentration (AC50) was 33.6 µM (active) and 32.2 µM (active) in assay [15]; 34.6 µM (active) [middle of 4 runs] in assay [16]; 38.7 µM (active) [middle of 4 runs] in the assay with CD38, CD38 (gene 952); 35.8 µM (active) [middle of 4 runs] with CD40, CD40 (gene 958) [17]; 32.6 µM (active) [middle of 4 runs] in the assay with CD69, CD69 (gene 969).

Turning to `C=CCC1=C(C)[C@@H](OC(=O)[C@@H]2[C@@H](C=C(C)C)C2(C)C)CC1=O`, the outcome in assay [1], in assay [2], in assay [3], in [18], in assay [5] and in assay [14] was inactive. Further, the AC50 was 32.6 µM (active) in assay [4]; 29.2 µM (active) in the assay with CD40, CD40 (gene 958) [6]; 32.4 µM (active) in assay [7]; 26.3 µM (active) in assay [8]; 36.2 µM (active) in assay [9]; 32.3 µM (active) in assay [10]. The AC50 in [11] is 32.1 µM (active); in assay [12] it was 4.92 µM (active); in [13], 26.9 µM (active); in assay [15], 36.5 µM (active); in assay [16] it was 29.2 µM (active); in the assay with CD38, CD38 (gene 952), 33.1 µM (active). Also, the AC50 with CD40, CD40 (gene 958) [17] was 38.7 µM (active); in the assay with CD69, CD69 (gene 969), 36.5 µM (active).

Take `CCOC(=O)CC(SP(=S)(OC)OC)C(=O)OCC` (configuration not stated): the outcome in assay [1], in assay [2], in [3], in assay [18], in assay [4] and in assay [5] was inactive. For the same compound, the outcome with CD40, CD40 (gene 958) [6] was “inactive”; in assay [7], “inactive”; in [8], “inactive”; in assay [9], “inactive”; in [10], “inactive”; in assay [11] it was “inactive”. In addition, the outcome is “inactive” in assay [12]; “inactive” in [13]; “inactive” in [14]; “inactive” in assay [15]; “inactive” in assay [16]; “inactive” with CD38, CD38 (gene 952). The outcome in the assay with CD40, CD40 (gene 958) [17] is “inactive”; in the assay with CD69, CD69 (gene 969), “inactive”.
